This is an account of results in PubChem BioAssay AID624449 (Southern Research Specialized Biocontainment Screening …, 2012).

Results with a measured potency or affinity are listed apart. Calls of active or inactive are those of the source. The rule behind the calls is not given here.

The test can be described thus: VEEV TC-83 cytopathic effect inhibition, confirmation, cell-based, TC-83 strain, set 6 (AID 624449). Conditions: VEEV TC-83 infected cells; series mostly up to 25 µM. On the technique in general: Damage to the host cells serves as the signal in cytopathic effect assays.
For the compound `CCN1CCN(Cc2nc3ccc(C(=O)O)cc3c(=O)n2-c2ccccc2)CC1`, the result was inactive.
For `CCN1CCN(Cc2nc3ccc([N+](=O)[O-])cc3c(=O)n2C)CC1` the value was “inactive”; for `COc1ccccc1-n1c(CN2CCNCC2)nc2ccc([N+](=O)[O-])cc2c1=O`, “inactive”.
